From PubChem BioAssay AID2320 (National Center for Advancing Translational Sciences (NCATS), 2010) come the findings set out here.

Inconclusive results are not listed. A call without a number means that no potency is given here. Active and inactive are the calls of the source. The call rests on the fitted dose curve.
Potency means the concentration at half of the fitted maximal effect.

The assay in a line: A qHTS for Small Molecule Inhibitors of Shiga Toxin (Confirmatory). Further: nearly all actives have a fitted effect of over 75% in size. To be noted: Cell-based Shiga toxin protection reporter assay; series mostly up to 38.3 µM. A general note: In qHTS, concentration-response curves come from the screen itself.
With `CCc1nc2ccccc2c(=O)n1NCCc1ccccc1`, the Potency result is “inactive”. `Cc1ccc(N/C(C(Cl)=C(Cl)Cl)=C(/Cl)[N+](=O)[O-])c(C)c1`: the Potency entry was “inactive”. With `COC(=O)c1ccc(NC(=O)Cc2ccc(F)cc2)cc1` the figure was 5.65 µM (active); with `CC(=O)c1ccc2noc(-c3ccc(F)cc3)c2c1`, 11.3 µM (active). Next, `Cc1sc(NC(=O)CCCC(=O)O)c(C(N)=O)c1-c1ccccc1`: 11.3 µM (active). With `CCn1c(SCC(=O)NCc2ccco2)nc2c1c(=O)n(C)c(=O)n2C` the entry was “inactive”. For `COc1cccc(OC)c1OCCCOc1ccc(C)cc1Br`, the Potency entry is “inactive”.

Take `CC(=O)c1cccc(N2C(=O)C3C4CCC(C4=C(C)C)C3C2=O)c1` (stereo not drawn): the Potency entry is “inactive”. Next, `Nc1nc(-c2nn(Cc3ccccc3F)c3ncccc23)ncc1C1CC1`: “inactive”.

In the case of `Cc1nonc1OCCCNc1ccc([N+](=O)[O-])cc1Cl`, the Potency was 12.6 µM (active). With `CCCc1nc2ccccc2c(=O)n1NC(=O)c1c(O)c2ccccc2[nH]c1=O` the figure was 14.2 µM (active); with `O=C(O)c1ccn(Cn2cnc3ccccc32)n1`, “inactive”; with `Cc1ccc([N+](=O)[O-])cc1NC(=O)CSc1nncn1-c1ccccn1`, “inactive”.

As to `CCOC(=O)N1CCN(C(=O)CCC(=O)c2ccc(OCC)cc2)CC1`, the Potency result was “inactive”.

As to `c1cc2c(cc1Cn1cnnn1)OCO2`, the Potency result was “inactive”.

`CC(=O)N/C(=C\c1ccccc1)C(=O)Nc1ccccc1C`: the Potency was 0.0798 µM (active). Next, `Cn1c(=O)c2ncn(CC(=O)NCCOc3ccccc3)c2n(C)c1=O`: “inactive”; `Cc1cccc(NC(=O)C2CCCC2)c1`: 0.0252 µM (active).

In the case of `Cc1sc(NC(=O)COc2cccc(-n3cnnn3)c2)c(C#N)c1C`, the Potency result is “inactive”.

Regarding `Cc1cc(OCC(=O)NCc2ccccn2)cc(C)c1Br`, the Potency result was “inactive”. On to `CCOc1ccccc1NC(=O)CCS(=O)(=O)c1cccs1`, for which the Potency result is “inactive”. On to `O=C(Nc1nnc(S(=O)(=O)N2CCOCC2)s1)c1cccc(Br)c1`, for which the Potency was 20 µM (active). With `COc1ccc(OCc2cccc(C(=O)O)c2)cc1` the figure was 0.0356 µM (active); with `Cc1cc(C(=O)COC(=O)c2cccn2C)c(C)n1Cc1ccco1`, 0.252 µM (active). Next, `Cc1noc(C)c1S(=O)(=O)Nc1cccc(CO)c1`: “inactive”; `O=C(Cn1cnc2cc([N+](=O)[O-])ccc2c1=O)NCc1ccc(Cl)cc1`: “inactive”; `Cc1ccc(OCC(=O)NNC(=O)CCC(=O)Nc2ccc(C)cc2C)cc1`: “inactive”. With `CC1=C(C)C(OCCBr)N(c2cc(O)c(Cl)cc2F)C1=O` (stereo not drawn) the entry was “inactive”; with `CN(C)S(=O)(=O)c1ccc(C(=O)Nc2ccc(CN3CCCC3)cc2)cc1`, 0.0283 µM (active). For `CCN(CC)CC(=O)Nc1ccc(-c2nc3cc(NC(=O)CN(CC)CC)ccc3o2)cc1`, the Potency entry is “inactive”. Next, `COc1ccccc1C(=O)Nc1ccc(N2CCN(C(C)=O)CC2)cc1`: “inactive”; `CC(C)(C)C(=O)Cn1ncc(N2CCOCC2)c(Br)c1=O`: 22.5 µM (active). With `Cc1cc(C)nc(Sc2ccc3nnnn3n2)n1` the figure was 28.3 µM (active); with `CCOC(=O)Cc1csc(NC(=O)CSc2ncnc3c2cnn3-c2ccc(OC)cc2)n1`, 5.04 µM (active). With `Cc1cnc(NC(=O)c2ccc(-c3nc4ccccc4s3)o2)s1` the figure was 17.9 µM (active); with `Cc1cc(N2CCCCCC2)nc(-c2ccccc2O)n1`, 17.9 µM (active). `CCCCOC(=O)c1ccc(N=Nc2c(C)c(C#N)c(O)[nH]c2=O)cc1`: the Potency was 15.9 µM (active). With `CN(C)C(CNC(=O)CCC(=O)c1ccc(Br)cc1)c1ccccc1` (stereo not drawn) the entry was “inactive”.
